From ChEMBL document CHEMBL4513149, “CO-ADD screening of MMV (CH) - MMV compounds” (2021)
Measured potencies and affinities stand elsewhere.

The molecules below were run on Candida albicans. Settings: 20 µM.

| Structure (SMILES) | Inhibition |
| --- | --- |
| CCN(CC)C(=O)N1CCN(C)CC1 [DIETHYLCARBAMAZINE] | 2.79% |
| c1ccc(-c2cc(N3CCCCC3)c3ccccc3n2)nc1 | -0.2% |
| Cc1nnc(NC(=O)c2cn(-c3ccccc3)nc2-c2ccccc2C)o1 | 4.27% |
| COc1ccc(C2=NN(C3CCCCCC3)C(=O)C2(C)C)cc1OCCCCOc1ccc(-c2nn[nH]n2)cc1 | 5.32% |
| CCOc1ccc(-c2nc(CNCCc3ccc(F)cc3)cs2)cc1 | 7.53% |
| COCC(C)NC(=O)CSc1ncnc2sc(-c3ccccc3)cc12 (configuration not stated) | 9.04% |
| Cc1ccccc1CN1CCC(O)(c2ccc(Cl)c(C(F)(F)F)c2)CC1 | 3.22% |
| Cc1ccc(C(=O)Nc2ccc(S(=O)(=O)O)c3cc(S(=O)(=O)O)cc(S(=O)(=O)O)c23)cc1NC(=O)c1cccc(NC(=O)Nc2cccc(C(=O)Nc3cc(C(=O)Nc4ccc(S(=O)(=O)O)c5cc(S(=O)(=O)O)cc(S(=O)(=O)O)c45)ccc3C)c2)c1 [SURAMIN] | 39.2% |
| CCOc1ccc(-c2nc(NC(=O)CS(=O)(=O)c3ccccc3)sc2C)cc1 | 3.16% |
| CC1=Nc2ccc(Cl)cc2C(O)(c2ccc(C)cc2)N1CCN1CCCCC1 (configuration not stated) | 3.13% |
| Cc1ccc(S(=O)(=O)Nc2ccc(CN3CCN(C(=O)c4cccc(C#N)c4)CC3)cc2)cc1 | -0.01% |
| COc1cc(CN2CCC3(C=Cc4ccccc43)CC2)cc2c1OCO2 | -0.19% |
| Cc1ccc2cc(C3NC(=O)c4ccccc4N3)c(Cl)nc2c1 (configuration not stated) | 3.16% |
| CC(C)/N=c1\cc2n(-c3ccc(Cl)cc3)c3ccccc3nc-2cc1Nc1ccc(Cl)cc1 [CLOFAZIMINE] | 5.63% |
| CS(=O)(=O)c1ccccc1C(=O)N(Cc1ccccc1)c1ccccc1 | 3.84% |
| Nc1nc(N)c2c3c(sc2n1)CN(Cc1ccccc1)CC3 | 2.79% |
| Cl.c1ccc(C[C@@H]2CN(c3nccc(Oc4ccc(-n5ccnc5)cc4)n3)CCN2)cc1 | 3.57% |
| CC1CCCCN1C(=O)NCCc1coc(-c2ccc(F)cc2)n1 (configuration not stated) | 3.66% |

| Structure (SMILES) | Inhibition |
| --- | --- |
| COc1cccc(OC)c1C(=O)Nc1ccc(Cl)c(-c2nc3ccccc3s2)c1 | 4.58% |
| O=C(OCc1ccccc1)N1CCC(c2cc(-c3ccncc3)c(-c3ccc(F)cc3)[nH]2)CC1 | 3.85% |
| CC(=O)N(CCN(C(=O)c1ccc(F)cc1)c1ccccc1)c1ccccc1 | 4.16% |
| CCN(CC)S(=O)(=O)c1ccc(Cl)c(C(=O)Nc2ccc3nc(C)sc3c2)c1 | 3.67% |
| COc1cccc(NC(=O)c2c(NC(=O)c3cccnc3)sc3c2CCC3)c1 | 9.13% |
| COc1ccc(C2CC(c3cccs3)=NN2C(=O)c2ccco2)cc1OC (configuration not stated) | 5.76% |
| COc1ccc(Cn2cnc3c(-c4ccco4)nc(Cl)nc32)cc1 | 6.94% |
| Cc1ccc(NC(=O)c2nc[nH]c2C(=O)Nc2nc3ccccc3[nH]2)c(C)c1 | 23.3% |
| c1ccc(-c2[nH]c3ccccc3c2C(c2ccccn2)N2CCCC2)cc1 (configuration not stated) | 1.35% |
| O=C(C1CCN(c2nnnn2-c2ccccc2)CC1)N1CCc2ccccc2C1 | 2.89% |
| COc1ccc2nc(C)cc(OCC(=O)NCc3ccccc3)c2c1 | 2.81% |
| N#Cc1nc(-c2ccccc2F)oc1NCCc1ccccc1 | 6.96% |
| COc1ccc(OC(C)C(=O)Nc2ccc(Cl)cc2C)cc1 (configuration not stated) | 7.33% |
| O=C(C1CCN(c2nnc(-n3cccc3)s2)CC1)N1CCC(Cc2ccccc2)CC1 | 4.63% |
| Cl.O=C(Nc1ccc(N2CCNCC2)nc1)c1oc(-c2ccccc2)nc1C(F)(F)F | 2.72% |
| CCOc1ccccc1NC(C)C(=O)Nc1cc(C(F)(F)F)ccc1N1CCOCC1 (configuration not stated) | 4.33% |
| Nc1ncnc2c1ncn2C[C@@H](O)[C@@H](O)C(=O)O [ERITADENINE] | 3.88% |
| c1coc(CNc2nc(N3CCCCC3)nc3ccccc23)c1 | 4.06% |

These molecules were tested on Cryptococcus neoformans. Settings: Concentration 20 uM; ASSAY_TEST Inhibition of Fungal Growth; detection method Resazurin; Absorption (OD600-OD570); plate type 384well; NBS; CORNING #3640.

| Structure (SMILES) | Inhibition |
| --- | --- |
| CCN(CC)C(=O)N1CCN(C)CC1 [DIETHYLCARBAMAZINE] | -5.92% |
| c1ccc(-c2cc(N3CCCCC3)c3ccccc3n2)nc1 | -6.72% |
| Cc1nnc(NC(=O)c2cn(-c3ccccc3)nc2-c2ccccc2C)o1 | -7.03% |
| COc1ccc(C2=NN(C3CCCCCC3)C(=O)C2(C)C)cc1OCCCCOc1ccc(-c2nn[nH]n2)cc1 | -17.73% |
| CCOc1ccc(-c2nc(CNCCc3ccc(F)cc3)cs2)cc1 | -5.87% |
| COCC(C)NC(=O)CSc1ncnc2sc(-c3ccccc3)cc12 (configuration not stated) | 0.58% |
| Cc1ccccc1CN1CCC(O)(c2ccc(Cl)c(C(F)(F)F)c2)CC1 | -6.41% |
| Cc1ccc(C(=O)Nc2ccc(S(=O)(=O)O)c3cc(S(=O)(=O)O)cc(S(=O)(=O)O)c23)cc1NC(=O)c1cccc(NC(=O)Nc2cccc(C(=O)Nc3cc(C(=O)Nc4ccc(S(=O)(=O)O)c5cc(S(=O)(=O)O)cc(S(=O)(=O)O)c45)ccc3C)c2)c1 [SURAMIN] | 2.45% |
| CCOc1ccc(-c2nc(NC(=O)CS(=O)(=O)c3ccccc3)sc2C)cc1 | -9.26% |
| CC1=Nc2ccc(Cl)cc2C(O)(c2ccc(C)cc2)N1CCN1CCCCC1 (configuration not stated) | -4.53% |
| Cc1ccc(S(=O)(=O)Nc2ccc(CN3CCN(C(=O)c4cccc(C#N)c4)CC3)cc2)cc1 | -7.61% |
| COc1cc(CN2CCC3(C=Cc4ccccc43)CC2)cc2c1OCO2 | -8.59% |
| Cc1ccc2cc(C3NC(=O)c4ccccc4N3)c(Cl)nc2c1 (configuration not stated) | -7.26% |
| CC(C)/N=c1\cc2n(-c3ccc(Cl)cc3)c3ccccc3nc-2cc1Nc1ccc(Cl)cc1 [CLOFAZIMINE] | -11.17% |
| CS(=O)(=O)c1ccccc1C(=O)N(Cc1ccccc1)c1ccccc1 | -8.51% |
| Nc1nc(N)c2c3c(sc2n1)CN(Cc1ccccc1)CC3 | -1.76% |
| Cl.c1ccc(C[C@@H]2CN(c3nccc(Oc4ccc(-n5ccnc5)cc4)n3)CCN2)cc1 | -6.59% |
| CC1CCCCN1C(=O)NCCc1coc(-c2ccc(F)cc2)n1 (configuration not stated) | -14.62% |

| Structure (SMILES) | Inhibition |
| --- | --- |
| COc1cccc(OC)c1C(=O)Nc1ccc(Cl)c(-c2nc3ccccc3s2)c1 | -8.77% |
| O=C(OCc1ccccc1)N1CCC(c2cc(-c3ccncc3)c(-c3ccc(F)cc3)[nH]2)CC1 | -11.48% |
| CC(=O)N(CCN(C(=O)c1ccc(F)cc1)c1ccccc1)c1ccccc1 | -8.06% |
| CCN(CC)S(=O)(=O)c1ccc(Cl)c(C(=O)Nc2ccc3nc(C)sc3c2)c1 | -11.27% |
| COc1cccc(NC(=O)c2c(NC(=O)c3cccnc3)sc3c2CCC3)c1 | -5.87% |
| COc1ccc(C2CC(c3cccs3)=NN2C(=O)c2ccco2)cc1OC (configuration not stated) | -8.05% |
| COc1ccc(Cn2cnc3c(-c4ccco4)nc(Cl)nc32)cc1 | -6.4% |
| Cc1ccc(NC(=O)c2nc[nH]c2C(=O)Nc2nc3ccccc3[nH]2)c(C)c1 | -8.94% |
| c1ccc(-c2[nH]c3ccccc3c2C(c2ccccn2)N2CCCC2)cc1 (configuration not stated) | -10.11% |
| O=C(C1CCN(c2nnnn2-c2ccccc2)CC1)N1CCc2ccccc2C1 | -8.99% |
| COc1ccc2nc(C)cc(OCC(=O)NCc3ccccc3)c2c1 | -4.71% |
| N#Cc1nc(-c2ccccc2F)oc1NCCc1ccccc1 | -3.78% |
| COc1ccc(OC(C)C(=O)Nc2ccc(Cl)cc2C)cc1 (configuration not stated) | 5.96% |
| O=C(C1CCN(c2nnc(-n3cccc3)s2)CC1)N1CCC(Cc2ccccc2)CC1 | -9.35% |
| Cl.O=C(Nc1ccc(N2CCNCC2)nc1)c1oc(-c2ccccc2)nc1C(F)(F)F | -3.82% |
| CCOc1ccccc1NC(C)C(=O)Nc1cc(C(F)(F)F)ccc1N1CCOCC1 (configuration not stated) | -7.7% |
| Nc1ncnc2c1ncn2C[C@@H](O)[C@@H](O)C(=O)O [ERITADENINE] | -6.54% |
| c1coc(CNc2nc(N3CCCCC3)nc3ccccc23)c1 | -16.26% |
